Results published in PubChem BioAssay (NCI).
About 79,000 compounds went through this panel and 15% of them were active in at least one assay; those are over-represented in the sample as a whole. Cut-off read from the data, not from the text of the source: active = growth inhibition above about 70%; inactive = the rest.

Legend:
[1] = NCI Yeast Anticancer Drug Screen. Data for the rad50 strain (AID 155);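 note: 0% = growth of vehicle-only cultures of the same strain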; settings: S. cerevisiae rad50 strain growth inhibition; at 50.0 µM; stronger effect = higher value
Outline: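 Genetically altered yeast (DNA repair pathway); compound treatment; growth inhibition vs vehicle ctrl.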

[2] = NCI Yeast Anticancer Drug Screen. Data for the mec2-1 strain (AID 157); settings: S. cerevisiae mec2-1 strain, at 50.0 µM, stronger effect = higher value
Outline: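 Mutant yeast (mec2-1) grown with compound; growth inhibition relative to vehicle control reported.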

[3] = NCI Yeast Anticancer Drug Screen. Data for the sgs1 mgt1 strain (AID 161);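 note: 0% = growth of cultures given vehicle only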; settings: S. cerevisiae sgs1 mgt1 strain, at 50.0 µM, stronger effect = higher value
Outline: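 Yeast cells carrying a defined DNA-repair defect were exposed to test compounds. Growth inhibition was measured relative to vehicle-treated controls.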

[4] = NCI Yeast Anticancer Drug Screen. Data for the cln2 rad14 strain (AID 165);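 note: 0% = growth equal to vehicle treated cultures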; settings: S. cerevisiae cln2 rad14 strain, at 50.0 µM, stronger effect = higher value
Outline: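 Readout is yeast growth inhibition versus vehicle-treated controls, using a strain with cln2 and rad14 alterations exposed to compound.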

[5] = NCI Yeast Anticancer Drug Screen. Data for the bub3 strain (AID 167); settings: S. cerevisiae bub3 mutant strain, at 50.0 µM, stronger effect = higher value
Outline: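 Yeast carrying a defined mutation is treated with each compound, and growth is compared with that of vehicle-exposed cells to give inhibition.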

[6] = NCI Yeast Anticancer Drug Screen. Data for the mlh1 rad18 strain (AID 175); settings: S. cerevisiae mlh1 rad18 strain growth inhibition; at 50.0 µM; stronger effect = higher value
Outline: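 Genetically defined yeast (DNA repair-deficient) exposed to compounds; growth inhibition determined relative to vehicle.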

Measured: growth inhibition

CCCCOC(=O)/C=C\C(=O)NC(=O)NC(C)(C)C
inactive: [1] -7.55% | [2] 1.2% | [3] -4.3% | [4] -33.1% | [5] 5.05% | [6] 3.15%

COc1ccc(NC(=O)C(=O)C2CNC(=O)NC2=O)c(OC)c1 (stereo unspecified)
inactive: [1] -9.2% | [2] -5.8% | [3] -17.6% | [4] -6.65% | [5] -13.1% | [6] -17.3%

Cc1cc(OCCBr)ccc1[N+](=O)[O-]
inactive: [1] -4.5% | [2] 9.45% | [3] -17.6% | [4] -15.1% | [5] 22.7% | [6] 0.45%

Cc1ccc2nc(-c3ccc(N)cc3)sc2c1S(=O)(=O)O
inactive: [1] 3.3% | [2] 2.15% | [3] 6.8% | [4] 2.45% | [5] 2.3% | [6] 5.65%

O=C(CC1C(=O)Nc2ccccc2S1=O)Nc1cccc(Cl)c1 (stereo unspecified)
inactive: [1] -32.2% | [2] -31.1% | [3] -4.5% | [4] 18.2% | [5] 10.1% | [6] -25.2%

COc1ccccc1N=NC1=C2Nc3ccccc3N=C1N(c1ccccc1OC)C(=S)N2c1ccccc1C
inactive: [1] -10.3% | [2] -11.3% | [3] -16.4% | [4] -11.5% | [5] -2.95% | [6] -30.4%

O=C(O)CCc1nc2ccccc2[nH]1
inactive: [1] -9.3% | [2] -4.9% | [3] -23.8% | [4] 39.1% | [5] -43.9% | [6] -1%

C=C1CCC(OC(C)=O)C2(C)C(OC(C)=O)CC3OC3(C)C2C(OC(C)=O)C2C(C)C(=O)OC2C1Cl (stereo unspecified)
inactive: [1] 3.2% | [2] -20.8% | [3] 1.55% | [4] 6.45% | [5] 3% | [6] 4.8%

C=C(C)COc1ccc(-c2ccccc2)cc1
inactive: [1] 24.5% | [2] 7.35% | [3] 8% | [4] -4.95% | [5] -3.85% | [6] -3.2%

COc1cc(OC)c2nc(C)c3c(c2c1)SCC3
inactive: [1] -0.5% | [2] -23.1% | [3] 5.25% | [4] 7.4% | [5] 28.6% | [6] 20%

COc1cccc2cc(-c3c[nH]c4ccccc34)c(=O)oc12
inactive: [1] 1% | [2] 11.2% | [3] 11.2% | [4] 7% | [5] 1.65% | [6] 0.75%

NC(=S)N/N=C1\CCCC1C(O)(C(F)(F)Cl)C(F)(F)Cl (stereo unspecified)
inactive: [1] 65.3% | [2] 17.6% | [3] 56.1% | [4] 35% | [5] 29.9% | [6] 62.5%

CC[N+](C)(C)CCOP(=O)(c1ccccc1)c1ccccc1
inactive: [1] 2.4% | [2] 6.35% | [3] -15.1% | [4] 4.6% | [5] -2.2% | [6] 9.5%

NC(=O)C(Br)Cc1cccc(Cl)c1 (stereo unspecified)
inactive: [1] 29.6% | [2] 11.2% | [3] 13.4% | [4] 2.05% | [5] 17.9% | [6] 14.4%

CCCCCCC1(/C=C\c2ccccc2Cl)OCCO1
inactive: [1] 37.6% | [2] 31.5% | [3] 37.5% | [4] -9.6% | [5] 16.9% | [6] 23.3%

O=Nc1ccc(O)cc1Cc1ccccc1
inactive: [1] -10.4% | [2] -5.95% | [3] -19.8% | [4] -5.3% | [5] 5.1% | [6] -1.5%

Cc1cc(C)c(NC(=O)c2c(Cl)c(Cl)c(Cl)c(Cl)c2C(=O)O)c(C)c1
inactive: [1] -4.9% | [2] -4.45% | [3] 0.05% | [4] -51.3% | [5] 5.5% | [6] 0.3%

CCCCNC(C(=O)c1ccc(N(C)C)cc1)c1ccccc1 (stereo unspecified)
inactive: [1] 3.7% | [2] -10.6% | [3] -3.1% | [4] -8.15% | [5] 2.95% | [6] -13.9%

CC1CCCC2(CN=C(Nc3ccccc3)O2)C1 (stereo unspecified)
inactive: [1] -13.7% | [2] -8.45% | [3] -7.05% | [4] -75% | [5] -10.1% | [6] -6.15%

O=[N+]([O-])c1ccc(-c2csc(N=Nc3c(O)[nH]c4ccccc34)n2)cc1
inactive: [1] -31.2% | [2] -20.2% | [3] -22.4% | [4] -16.7% | [5] -31.4% | [6] -46.4%

CCOC(=O)c1ccc(Nc2nc3ccccc3nc2C(=O)OCC)cc1
inactive: [1] -31.8% | [2] -39.1% | [3] -4.95% | [4] -3.7% | [5] 18.4% | [6] -26.9%
